{"source": "PubChem BioAssay AID652176", "about": "(Sanford-Burnham Center for Chemical Genomics, 2013)", "note": "The whole screen tested about 2,400 compounds, of which about 25 (1%) were called active.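 Rule for the calls: active = replicate-average signal at least 3 plate SD below neutral wells, shown as high inhibition, flagging enzyme-inhibiting false positives; inactive = the rest.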 Only a sample is shown.", "data": [{"system": "Beta-galactosidase (Escherichia coli), counter-screen for EBI2 antagonists", "test": "E. coli beta-galactosidase enzyme inhibition, confirmation, counter-screen for EBI2 antagonist project, biochemical, luminescence, single concentration (AID 652176);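 note: 0% = DMSO wells with enzyme and 100% = wells lacking enzyme; higher means stronger loss of beta-gal luminescence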", "details": "purified beta-galactosidase, luminescent Galacton Star, 15 min; at 5 µM; hits give high values", "values": [{"compound": "CC(C)N(Cc1ccccc1)C(=S)Nc1ccc(OC(F)F)cc1", "inhibition": "7.71% (inactive)"}, {"compound": "COc1ccc(-n2c(Cc3cccn3C)nnc2SCC(=O)Nc2cc(C)cc(C)c2)cc1", "inhibition": "5.9% (inactive)"}, {"compound": "COc1ccc(C(=O)/C=C/c2ccc(OC3CSC3)cc2)cc1", "inhibition": "4.77% (inactive)"}, {"compound": "CCOC(=O)N1CCN(C(=O)COc2ccc(Cl)cc2C)CC1", "inhibition": "11% (inactive)"}, {"compound": "Cc1nc2ccc(C(=O)N3CCN(c4ccccc4)CC3)cc2s1", "inhibition": "-10.1% (inactive)"}, {"compound": "CCN(CC(=O)NCc1cccs1)C(=O)/C=C/c1ccc(C)cc1", "inhibition": "1.05% (inactive)"}, {"compound": "COc1ccc(/C=N/N=C/c2c[nH]c(=O)c(C#N)c2Nc2ccccc2)cc1", "inhibition": "-8.65% (inactive)"}, {"compound": "COc1ccc(C(c2nnnn2C2CCCC2)N2CCN(C/C=C/c3ccccc3)CC2)cc1", "note": "(stereo not given)", "inhibition": "-12.2% (inactive)"}, {"compound": "O=C(CCc1ccccc1)NNC(=O)COc1ccc(Cl)cc1", "inhibition": "4.21% (inactive)"}, {"compound": "N#CC(=C1CCCC1)c1nc(-c2ccc(Cl)cc2)cs1", "inhibition": "-15.6% (inactive)"}, {"compound": "O=C(c1cc(=O)c2ccccc2o1)N1CCN(c2ccccc2)CC1", "inhibition": "2.55% (inactive)"}, {"compound": "CCOc1ccc(C(C)=O)cc1COC(=O)c1cnc(Cl)c(Cl)c1", "inhibition": "-6.96% (inactive)"}, {"compound": "CCOc1ccc(CN(Cc2ccco2)S(=O)(=O)c2ccc(-n3cnnn3)c(OC)c2)cc1", "inhibition": "4.57% (inactive)"}, {"compound": "Cc1nc(-c2ccccc2)sc1C(=O)/C=C/c1ccccc1", "inhibition": "12% (inactive)"}, {"compound": "Cc1ccc(N2CC(C(=O)Nc3ccc(S(=O)(=O)N4CCCC4)cc3)CC2=O)cc1C", "note": "(stereo not given)", "inhibition": "2.23% (inactive)"}, {"compound": "O=C(c1cc2ccccc2o1)N1CCN(S(=O)(=O)c2ccc(Cl)s2)CC1", "inhibition": "3.41% (inactive)"}, {"compound": "O=C(/C=C/c1ccc(Cl)cc1)N1CCN(c2ccccc2[N+](=O)[O-])CC1", "inhibition": "3.83% (inactive)"}, {"compound": "O=C(NCc1ccc(Cl)cc1)c1cc(=O)nc2sc(-c3ccccc3)nn12", "inhibition": "2.99% (inactive)"}, {"compound": "CCOc1ccc(CCN2C(=S)N([C@@H](CC(C)C)CN3CCC[C@@H]3CN3C(=S)NC[C@@H]3Cc3ccc(O)cc3)C[C@@H]2Cc2ccc(O)cc2)cc1", "inhibition": "-18.9% (inactive)"}, {"compound": "COc1ccc(-c2cc(C3CCN(c4ncccc4[N+](=O)[O-])CC3)[nH]n2)cc1", "inhibition": "12% (inactive)"}, {"compound": "O=C(c1cc2ccccc2s1)N1CCN(c2ccccn2)CC1", "inhibition": "-19.7% (inactive)"}, {"compound": "O=C(/C=C/c1cccc([N+](=O)[O-])c1)N1CCN(Cc2ccccc2)CC1", "inhibition": "-5.48% (inactive)"}, {"compound": "COc1ccc(/C=C/C(=O)c2ccc(OC)cc2O)cc1", "inhibition": "-7.89% (inactive)"}, {"compound": "N#Cc1ccc(C2=CC(=O)C[C@H](c3ccc(Cl)cc3)C2)cc1", "inhibition": "9% (inactive)"}, {"compound": "Cc1cccc(OCC(O)CN2CCN(S(=O)(=O)c3ccc(C)cc3C)CC2)c1", "note": "(stereo not given)", "inhibition": "-7.67% (inactive)"}, {"compound": "COc1cccc(NC(=O)Cn2c3ccc(F)cc3c3nc4n(c(=O)c32)CCS4)c1", "inhibition": "1.47% (inactive)"}, {"compound": "Cc1ccc(SCC(=O)N2CCN(c3ccc(F)cc3)CC2)cc1", "inhibition": "1.65% (inactive)"}, {"compound": "Cc1cc(OCCOc2cccc3cccnc23)c(C)cc1Cl", "inhibition": "4.27% (inactive)"}, {"compound": "Fc1ccccc1/C=N/Nc1cc(N2CCCCC2)ncn1", "inhibition": "-5.12% (inactive)"}, {"compound": "Cc1ccc(-c2nn(-c3ccccc3)cc2/C=C/C(=O)Nc2cccc(S(N)(=O)=O)c2)cc1", "inhibition": "7.52% (inactive)"}, {"compound": "COc1ccc(N(CC(=O)Nc2cc(OC)ccc2OC)S(=O)(=O)c2c(C)noc2C)cc1", "inhibition": "6.51% (inactive)"}, {"compound": "c1ccc(C(c2ccccc2)N2CCN(Cc3nnnn3C3CCCCC3)CC2)cc1", "inhibition": "9.44% (inactive)"}, {"compound": "COc1ccc([C@H]2CC(=O)C=C(c3ccc(C)cc3)C2)cc1", "inhibition": "5.89% (inactive)"}, {"compound": "O=c1[nH]c(CN2CCN(S(=O)(=O)c3ccc4c(c3)OCCO4)CC2)nc2sc3c(c12)CCCC3", "inhibition": "5.78% (inactive)"}, {"compound": "CCC(C)(C)NC(=O)c1cc([N+](=O)[O-])ccc1N1CCCCC1", "inhibition": "-7.53% (inactive)"}, {"compound": "O=C(COc1ccc2ccccc2c1)N1CCN(C(=O)c2cccs2)CC1", "inhibition": "6.4% (inactive)"}, {"compound": "O=C(COc1ccc(Cl)cc1)N1CCN(c2cccc(C(F)(F)F)c2)CC1", "inhibition": "4.01% (inactive)"}, {"compound": "CCC1Nc2ncnc(N3CCN(c4ccccc4)CC3)c2N(Cc2ccc(Cl)cc2)C1=O", "note": "(stereo not given)", "inhibition": "69% (active)"}, {"compound": "Fc1ccc(N2CCN(Cc3cnc(Oc4ccc(Br)cc4)s3)CC2)cc1", "inhibition": "3.88% (inactive)"}, {"compound": "COc1ccc2cc(C3=CC(=O)C[C@H](c4ccc5c(c4)OCO5)C3)ccc2c1", "inhibition": "-16.2% (inactive)"}, {"compound": "COc1cccc(NC(=O)Cn2c3ccccc3c3nc4n(c(=O)c32)CCS4)c1", "inhibition": "-5.55% (inactive)"}, {"compound": "Cc1cc(OCC(=O)N2CCN(c3ncccn3)CC2)ccc1Cl", "inhibition": "2.13% (inactive)"}, {"compound": "Cc1cccc(-n2c(O)c(C=Nc3ccccc3N)c(=O)[nH]c2=O)c1", "inhibition": "1.72% (inactive)"}, {"compound": "Cc1cs/c(=N\\N=C\\c2ccc(O)cc2)n1Cc1ccco1", "inhibition": "10% (inactive)"}, {"compound": "O=C(NCc1ccc(Cl)cc1)C1CCN(S(=O)(=O)c2cccs2)CC1", "inhibition": "1.5% (inactive)"}, {"compound": "O=C(CC(c1ccccc1)c1ccccc1)NCC(O)c1ccc([N+](=O)[O-])cc1", "note": "(stereo not given)", "inhibition": "-11% (inactive)"}, {"compound": "O=C(Nc1ncc2c(n1)CC(c1ccco1)CC2=O)c1ccc(Cl)cc1", "note": "(stereo not given)", "inhibition": "8.95% (inactive)"}, {"compound": "FC(F)(F)Oc1ccccc1C(c1nnnn1C1CCCCC1)N1CCN(C/C=C/c2ccccc2)CC1", "note": "(stereo not given)", "inhibition": "3.49% (inactive)"}, {"compound": "Cc1ccc(CSCCNC(=O)CN(c2ccc(F)cc2)S(C)(=O)=O)cc1", "inhibition": "3.75% (inactive)"}, {"compound": "O=C(c1ccc(-n2cnnn2)cc1)N1CCN(C(c2ccccc2)c2ccccc2)CC1", "inhibition": "5.89% (inactive)"}, {"compound": "CCOC(=O)C1CCN(C(=O)COc2cc(C)c(Br)c(C)c2)CC1", "inhibition": "2.96% (inactive)"}, {"compound": "CCCC1CCC(=NNC(=S)NCCc2ccccc2)CC1", "note": "(stereo not given)", "inhibition": "-11.9% (inactive)"}, {"compound": "COc1ccc([C@H]2CC(=O)C=C(/C=C/c3ccc(Cl)cc3)C2)cc1", "inhibition": "-9.12% (inactive)"}, {"compound": "CCCCN=C1C([N+](=O)[O-])=CC=C2C1=NC1(CCCCC1)N2O", "inhibition": "-14.2% (inactive)"}, {"compound": "CCOC(=O)N1CCN(C(=O)COc2ccc(Br)cc2)CC1", "inhibition": "2.79% (inactive)"}]}]}
